Results on 38 compounds are retold here after PubChem BioAssay (EPA / NIEHS).

Structures are written as SMILES. Inconclusive results are not listed. Calls of active or inactive are those of the source. How the source made its calls: active means hit-call score of the fitted dose curve at least 0.9, where 1 is the maximum; inconclusive means response in the unintended direction; inactive means score below 0.9.

Tested on in one assay: not listed separately
Kind of assay: TOX21_p53_BLA_p3_viability: Viability Assessment in the Tox21 HCT-116 p53 Agonism Beta-lactamase Assay, Phase 3 (AID 2283593).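 Further: cells exposed to compound for 16 h before reading.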 The gist of the method: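 HCT-116 cells (4000/well) rested 5 h at 37C, then got DMSO compounds by pin tool (217-fold dilution) for 16 h at 37C, 5% CO2. After the bla read, CellTiter-Glo was added and luminescence read at 30 min, room temperature.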
As for `CCCCCCC#N`, the call was inactive.

For `CCCCCCCC(=O)Cl`, the compound was classed as inactive.

Turning to `O=C1NCN(c2ccccc2)C12CCN(CC1COc3ccccc3O1)CC2` (configuration not stated), the compound was called inactive.

Regarding `NCc1cccnc1`, the compound was classed as inactive.

A further assay addresses Cellular tumor antigen p53 (Homo sapiens) (UniProt P04637). The experiment in a line: TOX21_p53_BLA_p3_ratio: Tox21 HCT-116 p53 Agonism Beta-lactamase Assay, Ratio, Phase 3 (AID 2283596). The gist of the method:
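Cells were seeded at 4000/well, rested 5 h at 37C, then dosed with DMSO compound solutions (217-fold dilution) for 16 h. CCF4-AM substrate was loaded for 2 h at room temperature, and the 460/530 nm emission ratio was fitted for gain of signal versus DMSO.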
`O=C(Cl)C(Cl)(Cl)Cl`: the result was inactive.

Regarding `O=[N+]([O-])c1cc(Cl)c(Cl)c(Cl)c1`, the result was inactive.

As to `COP(=S)(OC)Oc1ccc([N+](=O)[O-])cc1Cl`, the result was inactive.

With `O=NN1CCCCC1`, the result was inactive.

`CN(C)C(=O)Oc1cc(OC(=O)N(C)C)cc(C(O)CNC(C)(C)C)c1` (configuration not stated): the result was inactive.

As to `CN1CC[C@]23c4c5ccc(O)c4O[C@H]2[C@@H](O)CC[C@H]3[C@H]1C5`, the outcome was inactive.

Regarding `COc1cc(CC(C)N)cc2c1OCO2` (configuration not stated), the outcome was inactive.

As for `ClC=C(Cl)Cl`, the result was inactive.

Take `CCCCCCCCP(=O)(O)O`: the outcome was inactive.

On to `CC(C)(C)C(=O)Cl`, for which the outcome was inactive.

As to `CCCCC(=O)Cl`, the result was inactive.

With `Cc1nnc2n1-c1ccc(Cl)cc1C(c1ccccc1)=NC2`, the outcome was inactive.

In the case of `c1ccc(CN2CCNCC2)cc1`, the result was inactive.

As for `Nc1ccccc1Cl`, the outcome was inactive.

On to `CNC(=O)Oc1ccccc1C(C)C`, for which the outcome was inactive.

Take `O=[N+]([O-])c1ccccc1-c1ccccc1`: the outcome was inactive.

Tested on in a further assay: not listed separately
Kind of assay: TOX21_p53_BLA_p4_viability: Viability Assessment in the Tox21 HCT-116 p53 Agonism Beta-lactamase Assay, Phase 4 (AID 2283597).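 Further: hits lower the luminescence signal meaning cytotoxicity.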 The gist of the method: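 ATP content by CellTiter-Glo luminescence, 30 min RT, read after the beta-lactamase ratio step. Cells: HCT116, 4000/well, compound added after 5 h, exposure 16 h at 37C. Signal loss = reduced viability.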
For `N#CNC#N`, the compound was classed as inactive.

As to `O=C(Cl)C(Cl)(Cl)Cl`, the result was inactive.

With `COP(=S)(OC)Oc1ccc([N+](=O)[O-])cc1Cl`, the call was inactive.

As for `O=NN1CCCCC1`, the outcome was inactive.

With `CN1CC[C@]23c4c5ccc(O)c4O[C@H]2[C@@H](O)CC[C@H]3[C@H]1C5`, the compound was called inactive.

Turning to `CCCBr`, the outcome was inactive.

On to `ClC=C(Cl)Cl`, for which the compound was called inactive.

As to `Cc1cccc(N)c1C`, the result was inactive.

As for `CCCCC(=O)Cl`, the outcome was inactive.

As to `Cc1nnc2n1-c1ccc(Cl)cc1C(c1ccccc1)=NC2`, the compound was called inactive.

Regarding `ClC(Cl)=C(Cl)Cl`, the result was inactive.

For the compound `c1ccc(C2(c3ccccc3)CC2C2=NCCN2)cc1` (configuration not stated), the compound was classed as inactive.

Turning to `Nc1ccccc1Cl`, the compound was called inactive.

Consider `Oc1ccc2c3c1O[C@H]1[C@@H](O)CC[C@@]4(O)[C@@H](C2)N(CC2CCC2)CC[C@]314`, for which the compound was classed as inactive.

As for `CS(=O)(=O)Cl`, the result was inactive.

Turning to `Brc1ccccc1`, the call was inactive.

Turning to `CCC1(CC)C(=O)C=CNC1=O`, the compound was called inactive.

On to `C[C@H](CN1CCOCC1)C(C(=O)N1CCCC1)(c1ccccc1)c1ccccc1`, for which the call was inactive.

`CC(=O)[C@H]1CC[C@H]2[C@@H]3CC[C@H]4C[C@H](O)CC[C@]4(C)[C@H]3C(=O)C[C@]12C`: the compound was classed as inactive.

The target of another assay is Cellular tumor antigen p53 (Homo sapiens) (UniProt P04637). The experiment in a line: TOX21_p53_BLA_p5_ratio: Tox21 HCT-116 p53 Agonism Beta-lactamase Assay, Ratio, Phase 5 (AID 2283599). The gist of the method: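 HCT-116 cells carrying a p53-inducible beta-lactamase reporter were seeded at 4000 cells/well and dosed after 5 h with compound in DMSO (217-fold dilution). After 16 h at 37C, CCF4-AM substrate was added for 2 h, and the 460/530 nm emission ratio was scored as gain-of-signal versus DMSO.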
Sequence of Cellular tumor antigen p53 (Homo sapiens) (P04637 whole entry, looked up): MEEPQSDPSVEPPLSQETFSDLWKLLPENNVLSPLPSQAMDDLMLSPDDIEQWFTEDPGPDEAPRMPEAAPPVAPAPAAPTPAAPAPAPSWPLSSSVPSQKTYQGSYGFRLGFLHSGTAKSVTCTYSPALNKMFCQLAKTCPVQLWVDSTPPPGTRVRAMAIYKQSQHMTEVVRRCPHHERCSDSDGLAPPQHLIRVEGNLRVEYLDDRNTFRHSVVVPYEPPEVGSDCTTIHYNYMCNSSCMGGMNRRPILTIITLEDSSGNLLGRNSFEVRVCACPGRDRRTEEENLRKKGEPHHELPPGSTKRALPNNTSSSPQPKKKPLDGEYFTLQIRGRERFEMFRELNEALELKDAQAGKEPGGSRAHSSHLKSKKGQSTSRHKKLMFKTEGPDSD
Take `CCCCCCC#N`: the result was inactive.

Consider `O=[N+]([O-])c1cc(Cl)c(Cl)c(Cl)c1`, for which the result was inactive.

For the compound `O=NN1CCCCC1`, the result was inactive.

Turning to `CN1CC[C@]23c4c5ccc(O)c4O[C@H]2[C@@H](O)CC[C@H]3[C@H]1C5`, the result was inactive.

In the case of `CCCBr`, the result was inactive.

As to `COc1cc(CC(C)N)cc2c1OCO2` (configuration not stated), the outcome was inactive.

As to `ClC=C(Cl)Cl`, the result was inactive.

On to `CCCCCON=O`, for which the result was inactive.

For the compound `CCCCCCCC(=O)Cl`, the result was inactive.

On to `Cc1cccc(N)c1C`, for which the outcome was inactive.

On to `CC(C)(C)C(=O)Cl`, for which the result was inactive.

As to `CNC(C)(C)Cc1ccccc1`, the result was inactive.

On to `Cc1nnc2n1-c1ccc(Cl)cc1C(c1ccccc1)=NC2`, for which the result was inactive.

For the compound `NCc1cccnc1`, the outcome was inactive.

`ClC(Cl)=C(Cl)Cl`: the result was inactive.

As to `c1ccc(CN2CCNCC2)cc1`, the result was inactive.

As for `CCN(C(C)=O)c1cccc(-c2ccnc3c(C#N)cnn23)c1`, the outcome was inactive.

Regarding `CCN(CC)CCOC(=O)C(C)(c1ccccc1)c1ccccc1`, the outcome was inactive.

Regarding `CCC1(CC)C(=O)C=CNC1=O`, the result was inactive.

For `O=[N+]([O-])c1ccccc1-c1ccccc1`, the result was inactive.

Tested on in a further assay: not listed separately
Kind of assay: TOX21_p53_BLA_p5_viability: Viability Assessment in the Tox21 HCT-116 p53 Agonism Beta-lactamase Assay, Phase 5 (AID 2283600). The gist of the method:
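ATP luminescence (CellTiter-Glo, 30 min, RT) served as the viability read-out, with loss of signal indicating cytotoxicity. Compounds in DMSO were pinned at a 217-fold dilution onto 4000 cells/well and incubated 16 h, 37C.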
For `C=CC(=C)C`, the outcome was inactive.

Take `N#CNC#N`: the compound was classed as inactive.

With `O=C(Cl)C(Cl)(Cl)Cl`, the compound was classed as inactive.

Turning to `COP(=S)(OC)Oc1ccc([N+](=O)[O-])cc1Cl`, the result was inactive.

For `O=NN1CCCCC1`, the compound was classed as inactive.

As for `CN(C)CCCCCCN(C)C`, the compound was called inactive.

As for `CCCCCCCC(=O)Cl`, the result was inactive.

For the compound `O=C1NCN(c2ccccc2)C12CCN(CC1COc3ccccc3O1)CC2` (configuration not stated), the compound was classed as inactive.

Take `Cc1cccc(N)c1C`: the result was inactive.

As for `CC(C)(C)C(=O)Cl`, the outcome was inactive.

Take `CCCSC(=O)Cl`: the call was inactive.

In the case of `CNC(C)(C)Cc1ccccc1`, the outcome was inactive.

As for `NCc1cccnc1`, the result was inactive.

On to `ClC(Cl)=C(Cl)Cl`, for which the result was inactive.

Consider `c1ccc(C2(c3ccccc3)CC2C2=NCCN2)cc1` (configuration not stated), for which the result was inactive.

As to `CCN(C(C)=O)c1cccc(-c2ccnc3c(C#N)cnn23)c1`, the result was inactive.

`Oc1ccc2c3c1O[C@H]1[C@@H](O)CC[C@@]4(O)[C@@H](C2)N(CC2CCC2)CC[C@]314`: the compound was called inactive.

Consider `CS(=O)(=O)Cl`, for which the compound was classed as inactive.

For `Brc1ccccc1`, the compound was called inactive.

As for `CCC1(CC)C(=O)C=CNC1=O`, the result was inactive.

Take `O=[N+]([O-])c1ccccc1-c1ccccc1`: the outcome was inactive.

Another assay concerns the target Cellular tumor antigen p53 (Homo sapiens) (UniProt P04637). Kind of assay: TOX21_p53_BLA_p4_ratio: Tox21 HCT-116 p53 Agonism Beta-lactamase Assay, Ratio, Phase 4 (AID 2283601). The gist of the method: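 HCT116 cells carrying an inducible beta-lactamase reporter were plated at 4000 cells/well, rested 5 h, then exposed to compounds in DMSO (217-fold dilution) for 16 h at 37C. CCF4-AM substrate was loaded 2 h at room temperature; 460/530 nm emission ratio scored gain-of-signal versus DMSO.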
On to `N#CNC#N`, for which the outcome was inactive.

Take `O=C(Cl)C(Cl)(Cl)Cl`: the result was inactive.

As for `CCCCCCC#N`, the outcome was inactive.

With `COP(=S)(OC)Oc1ccc([N+](=O)[O-])cc1Cl`, the result was inactive.

On to `O=NN1CCCCC1`, for which the result was inactive.

On to `CN(C)C(=O)Oc1cc(OC(=O)N(C)C)cc(C(O)CNC(C)(C)C)c1` (configuration not stated), for which the outcome was inactive.

With `COc1cc(CC(C)N)cc2c1OCO2` (configuration not stated), the result was inactive.

In the case of `ClC=C(Cl)Cl`, the outcome was inactive.

Turning to `CN(C)CCCCCCN(C)C`, the outcome was inactive.

For the compound `CCCCCCCC(=O)Cl`, the outcome was inactive.

Turning to `CCCCCCCCP(=O)(O)O`, the outcome was inactive.

For the compound `O=C1NCN(c2ccccc2)C12CCN(CC1COc3ccccc3O1)CC2` (configuration not stated), the result was inactive.

As to `CC(C)(C)C(=O)Cl`, the result was inactive.

Turning to `CCCSC(=O)Cl`, the outcome was inactive.

Consider `CNC(C)(C)Cc1ccccc1`, for which the result was inactive.

Consider `Cc1nnc2n1-c1ccc(Cl)cc1C(c1ccccc1)=NC2`, for which the outcome was inactive.

For `NCc1cccnc1`, the outcome was inactive.

As for `ClC(Cl)=C(Cl)Cl`, the outcome was inactive.

Regarding `CCN(C(C)=O)c1cccc(-c2ccnc3c(C#N)cnn23)c1`, the outcome was inactive.

Regarding `Oc1ccc2c3c1O[C@H]1[C@@H](O)CC[C@@]4(O)[C@@H](C2)N(CC2CCC2)CC[C@]314`, the result was inactive.

As to `CNC(=O)Oc1ccccc1C(C)C`, the result was inactive.

Regarding `CCC1(CC)C(=O)C=CNC1=O`, the result was inactive.
